# Test system: Vero E6 infected with SARS-CoV-2
# Assay: inhibition of SARS-CoV-2 cytopathic effect; higher = more antiviral protection, active = above 15
# Settings: 10000 nM; 48 h
row,Structure (SMILES),inhibition of SARS-CoV-2 cytopathic effect
1,COC(=O)CCc1ccc(OCC(O)CNC(C)C)cc1 (configuration not stated) [esmolol],-0.39% (inactive)
2,Cc1c(NC(=O)c2cc3c(s2)CCCC3)cccc1-c1cn(C)c(=O)c(Nc2ccc(C3C(=O)N(C)CCN3C)cc2)n1 (stereo in doubt),7.34% (inactive)
3,C[C@@H]1CN(Cc2ccc(F)cc2)[C@@H](C)CN1C(=O)c1cc2c(C(=O)C(=O)N(C)C)cn(C)c2cc1Cl [talmapimod],-1.11% (inactive)
4,Cc1cc2sc(NC(=O)Cc3ccccc3)nc2cc1Cl,3.87% (inactive)
5,NC(=O)[C@@H](CC1CC1)[C@@H](CCC(F)(F)F)C(=O)N[C@H]1N=C(c2ccccc2)c2cccc(F)c2NC1=O,-5.54% (inactive)
6,CS(=O)(=O)Oc1ccc2c(NC(N)=O)c(C(=O)c3ccc(Cl)cc3Cl)oc2c1 [lirimilast],-5.64% (inactive)
7,NC(=O)c1cccc(N)c1 [3-amino-benzamide],0.61% (inactive)
8,Fc1ccc(C(c2ccc(F)cc2)N2CCN(C/C=C/c3ccccc3)CC2)cc1 [flunarizine],-3.88% (inactive)
9,CC(C)NCC(O)COc1cccc2[nH]ccc12 (configuration not stated) [pindolol],-1.61% (inactive)
10,CN1C/C=C/CCOc2cccc(c2)-c2ccnc(n2)Nc2cccc(c2)C1,-9.98% (inactive)
11,CCC[C@H](N[C@@H](C)C(=O)N1[C@H](C(=O)O)C[C@@H]2CCCC[C@@H]21)C(=O)OCC [perindopril],0.19% (inactive)
12,O=C1[C@H]2CCCC[C@H]2C(=O)N1CCCCN1CCN(c2nsc3ccccc23)CC1 [perospirone],-1.69% (inactive)

# Reference: the supplement of paper PMC13380429
